Bioassay records: PubChem BioAssay, National Center for Advancing Translational Sciences (NCATS)
ELG1 repair inh – qHTS screen for small molecules that inhibit ELG1-dependent DNA repair in human embryonic kidney (HEK293T) cells expressing luciferase-tagged ELG1; HEK293T ELG1-luciferase reporter, luminescence, 16 h; DNA damage induced by 5-fluorouridine; Potency, µM (top dose mostly 46.1 µM), for the others: at the highest dose activity change, negative = inhibition, usual class: inhibitors; 330,000 compounds, 2.3% hits; AID 504467, 2011; also: potency is read from the fitted curve at half-maximal effect; nearly all actives have a fitted effect of over 55% in size
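Luminescence from the luciferase reporter, measured 30 min after ONE-Glo reagent at room temperature, was the read-out. Beforehand, 2,000 cells per well were exposed for 16 hr at 37 °C to 5-fluorouridine together with compound or vehicle.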
IL-1B inflam inh – qHTS for Inhibitors of Inflammasome Signaling: IL-1-beta AlphaLISA Primary Screen; THP-1 LPS/ATP IL-1B secretion, AlphaLISA, 16 h; hits give low values; activity change, % at 57.5 µM; 360,000 compounds, 4.7% hits; AID 743279, 2014; in the data active = activity change below about -50%; inconclusive = mostly about -30% to -49%
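THP-1 cells pretreated 1 hr with compounds (up to 57.5 uM final), then stimulated with LPS (250 ng/mL final) plus ATP (1.25 mM final); secreted IL-1B measured by AlphaLISA after 16 hr, decreased signal indicating inhibition.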
DT40 TDP1 no CPT – qHTS for Inhibitors of human tyrosyl-DNA phosphodiesterase 1 (TDP1): qHTS in cells in absence of CPT. Potency, µM (top dose mostly 46.2 µM), inactives show at the top dose activity change, negative = growth inhibition, hits mostly inhibitors. 420,000 compounds, 15% hits. DT40 Tdp1-/- hTDP1 cells, no CPT, ATP luminescence, 48 h; also: potency is read from the fitted curve at half-maximal effect; nearly all actives have a fitted effect of over 55% in size
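Growth kinetics read by CellTiter-Glo luminescence after ≥48 hr at 37 °C. Cells: DT40 Tdp1-/- stably carrying human TDP1, 400 per well, compound exposure in the absence of CPT (DMSO vehicle).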
TDP1 cell CPT – qHTS for Inhibitors of human tyrosyl-DNA phosphodiesterase 1 (TDP1): qHTS in cells in presence of CPT; Potency, µM (series often up to 46.2 µM), for inactives: top-dose activity change, negative = growth inhibition, most hits filed as inhibitors; 420,000 compounds, 12% hits; chicken DT40 Tdp1-/-;hTDP1 cells + 20 nM CPT, ATP luminescence, 48 h; AID 686979, 2013; also: potency is read from the fitted curve at half-maximal effect; nearly all actives have a fitted effect of over 55% in size
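Cell growth measured by CellTiter-Glo luminescence after a minimum 48 h, 37 C compound exposure with 20 nM CPT in Tdp1-knockout DT40 cells stably expressing hTDP1, seeded 400/well; qHTS titration format.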
Giardia kill – Small Molecules that selectively kill Giardia lamblia: qHTS; 340,000 compounds, 0.15% hits; activity change, % at 7.66 µM, hits read low; Giardia lamblia trophozoite viability; in the data active = activity change below about -80%; inconclusive = between about -30% and that limit;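 also: parasites exposed to compound for two days anaerobically before the ATP read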
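Giardia trophozoites, 100 cells per well, were exposed to compounds for 48 hrs at 37 deg C under anaerobic conditions; viability was then read as ATP content by bioluminescence after 15-30 min at room temperature.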
TDP1 inh – qHTS Assay for Inhibitors of Tyrosyl-DNA Phosphodiesterase (TDP1). AID 485290, 2010. 350,000 compounds, 0.28% hits. Tyrosyl-DNA phosphodiesterase 1 (Homo sapiens), Q9NUW8. Potency, µM (titrated, usually from 130 µM), for inactives: at the highest dose activity change, negative = inhibition, actives largely listed as inhibitors. recombinant TDP1, AlphaScreen DNA substrate cleavage; also: potency is read from the fitted curve at half-maximal effect; nearly all actives have a fitted effect of over 40% in size
Target sequence (Q9NUW8 whole entry, looked up): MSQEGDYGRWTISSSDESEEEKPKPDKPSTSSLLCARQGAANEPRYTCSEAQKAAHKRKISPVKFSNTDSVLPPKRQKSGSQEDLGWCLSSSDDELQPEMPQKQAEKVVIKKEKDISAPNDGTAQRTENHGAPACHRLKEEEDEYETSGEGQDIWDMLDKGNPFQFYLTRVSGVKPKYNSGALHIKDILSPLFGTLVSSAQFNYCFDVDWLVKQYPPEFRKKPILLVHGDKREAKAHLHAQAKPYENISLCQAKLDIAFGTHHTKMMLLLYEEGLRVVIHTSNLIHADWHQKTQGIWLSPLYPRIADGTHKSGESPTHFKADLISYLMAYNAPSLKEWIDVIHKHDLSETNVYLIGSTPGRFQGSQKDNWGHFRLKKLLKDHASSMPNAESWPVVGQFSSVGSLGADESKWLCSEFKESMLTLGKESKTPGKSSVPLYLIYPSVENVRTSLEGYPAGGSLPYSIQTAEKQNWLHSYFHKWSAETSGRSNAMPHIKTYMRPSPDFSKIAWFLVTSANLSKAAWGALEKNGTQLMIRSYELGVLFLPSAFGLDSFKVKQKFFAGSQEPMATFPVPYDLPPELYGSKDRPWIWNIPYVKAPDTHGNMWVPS
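Steps: enzyme plus compound, 15 min RT; add biotin/phosphotyrosine-FITC oligonucleotide (15 nM final), react 5 min; add donor/acceptor beads (10 ug/ml final), 10 min; read AlphaScreen. Tdp1 at 1 nM final.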
Active calls of the source: *; u = inconclusive; x = not tested or not shown; [ ] = dose if it differs, or a comment. An excerpt weighted towards active compounds, which were near 19% of everything screened. Unless noted, calls follow the shape of the dose curve; as a rule, active = well fitted curve in the direction sought with a large enough effect; inconclusive = small, poorly fitted or top-dose-only effect, or another doubt; inactive = no such curve, though single readings can be large; an effect the other way counts as inactive or inconclusive. % is scaled to controls: 0 for no effect and ±100 for the full control effect.

SMILES | ELG1 repair inh | IL-1B inflam inh | DT40 TDP1 no CPT | TDP1 cell CPT | Giardia kill | TDP1 inh
O=C(c1ccco1)N1CC2(CC(c3ccc(Cl)cc3)=NO2)CN1Cc1ccc(Br)cc1 (centres undefined) | x | -17 | u | 21µM* | x | x
COc1cc(OC)cc(-c2nnc(SCc3c(F)cccc3Cl)o2)c1 | u | -60* | 23µM* | u | 3 | -7%
O=C1CCCc2cc(S(=O)(=O)NCC3CCC(C(=O)NCc4ccccc4Cl)CC3)ccc2N1 (centres undefined) | x | x | -30% | u | x | 0%
CS(=O)(=O)N(CC(=O)N1CCOCC1)c1ccccc1 | -2% | -8 | 6% | -1% | 3 | 0%
COc1ccc(C(=O)Nc2nc3cc4c(cc3s2)OCO4)c(OC)c1 | u | -15 | -14% | u | -14 | x
COc1cc(C2NCCc3c2[nH]c2ccccc32)ccc1OC(C)C (centres undefined) | 4% | x | x | x | x | 3%
Cn1nc(C(=O)Nc2c(-c3ccccc3)nc3sccn23)c2ccccc2c1=O | 6% | 32 | 13µM* | 21µM* | -4 | 7%
Cc1ccc2[nH]nc(C(=O)N3CCOc4ccc(CN5CCc6sccc6C5)cc4C3)c2c1 | x | x | u | -4%[9.04 µM] | x | x
CCOC(=O)C1CCCN(CCC(C)c2ccccc2)C1 (centres undefined) | 18% | 20 | -1% | -4% | -3 | 5%
CS/C(N)=C(C#N)/C(C#N)=C(\N)SC | x | x | x | x | x | 1%
CC(C)(C)OC(=O)C[C@H]1C/C=C\C[C@@H](CC(=O)NCCO)C(=O)NC[C@H](c2ccccc2)OC1=O | 3% | 32 | -15% | 4% | -2 | 2%
O=C(COc1ccc(Br)cc1)N/N=C1/SCC(=O)N1Cc1ccccc1 | -13% | -4 | u | -26% | -15 | -3%
COc1ccc(C)cc1NC(=O)CN1C(=O)COc2ccc(S(=O)(=O)N3CCCCC3)cc21 | 1% | -8 | u | u | -16 | 5%
Fc1cc(Cl)ccc1NC1=NCCCCC1 | 12% | -67* | -3% | -12% | 9 | x
NC(=O)c1ccc(Nc2nc(C(N)COCc3ccccc3)cs2)cc1 (centres undefined) | x | -5 | u | u | x | x
O=[N+]([O-])c1nn(-c2ccc3c(c2)OCCO3)n(O)c1=NC1CCCCC1 | u | -25 | u | 21µM* | -84* | 12%
CC(OC(=O)c1cccc(-n2cnnn2)c1)C(=O)N(C)c1ccccc1 (centres undefined) | -2% | u | 16% | -11% | 41 | 1%
COc1cccc(CNC(=O)c2c(OC)cc(=O)n3c2CCN(C(=O)c2ccc(C)s2)CC3)c1 | x | x | -2% | 10% | x | x
Cn1ccnc1CN1CCCCC1C(=O)Nc1ccc(Oc2cccnc2)cc1 (centres undefined) | 3% | 55 | 23µM* | 15µM* | -3 | 3%[56.1 µM]
CCOC(=O)c1cc(CC)sc1NC(=O)CN1CCN(C(=O)c2ccco2)CC1 | -19% | -2 | -22% | u | -15 | 8%
COc1ccc(S(=O)(=O)N2CCC(C(=O)NCc3ccncc3)CC2)cc1C | 12% | -3 | -15% | -4% | 0 | x
Fc1ccc(C(CCCn2nnc(-c3cccnc3)n2)c2ccc(F)cc2)cc1 | -21% | u | 21µM* | 16µM* | 2 | -7%
Cc1cc(C)c(S(=O)(=O)N2CCCCC2CCNC(=O)C(=O)NCc2cccnc2)c(C)c1 (centres undefined) | -18% | 0 | u | 12µM* | 9 | -4%
O=C(CCCn1cc([N+](=O)[O-])cn1)Nc1cccnc1 | 10% | 22 | 4% | 13% | 8 | x
CC(C)CCNC(=O)C1(C)CCN1Cc1ccc(-c2ccccn2)cc1 (centres undefined) | x | -8 | -72% | u | x | x
SMILES | ELG1 repair inh | IL-1B inflam inh | DT40 TDP1 no CPT | TDP1 cell CPT | Giardia kill | TDP1 inh
Cc1ccc2c(Cl)cc(Cl)c(OCC(=O)Nc3cc(S(=O)(=O)N(C)C)ccc3C)c2n1 | u | u | 15µM* | 23µM* | -14 | 8%
CC(C)C1Oc2ccccc2N(CC(=O)N2CCOCC2)C1=O (centres undefined) | 11% | 13 | 2% | u | 37 | x
CC1=C(C(=O)N2CCN(c3cccc(C)c3C)CC2)C2(CCCCC2)OC1=O | x | x | 21µM* | 21µM* | x | 2%
Cc1ccc(N2CCN(C(=O)c3ccccc3Br)CC2)c(C)c1 | -13% | -2 | 26µM* | u | -10 | 1%
Cc1cccc(NC(=O)/C=C/c2cccs2)n1 | u | 10 | -27% | -13% | -8 | 0%
CC(=O)c1cc2c(cc1NC(=O)CSc1nc3ccc(C)cc3[nH]1)OCO2 | u | -74* | u | -10% | -22 | 0%
CCn1ncc(Cl)c1C(=O)NC(=S)Nc1c(C)cc(C)cc1[N+](=O)[O-] | -5% | -20 | 23µM* | u | 0 | 3%
Cc1ccc(S(=O)(=O)N(C)c2ccc(OCC(=O)Nc3ccc(S(C)(=O)=O)cc3)cc2)cc1 | x | -5 | 16µM* | 18µM* | -21 | x
Cc1cc(C(=O)C(C)OC(=O)c2ccc(NC(=O)CC#N)cc2)c(C)n1-c1ccc(OC(F)F)cc1 (centres undefined) | 24% | u | 12µM* | 23µM* | 5 | 1%
COc1ccc(/C=C/C(=O)OCC(=O)Nc2cccc(S(=O)(=O)NC3=NCCCCC3)c2)cc1 | 8% | -70* | -20% | -16% | 16 | 0%
Cc1ccc2oc(=O)c3cnn(CC(=O)N4CCN(c5cc(Cl)ccc5C)CC4)c3c2c1 | x | x | 16µM* | u | x | 1%
Cc1ccccc1OCC(=O)Nc1nc(-c2ccncc2)cs1 | u | 13 | 15µM* | 21µM* | 13 | 1%
Cc1cccc(C)c1NC(=O)CN1CCN(C(=O)CNC(=O)Cc2cccc3ccccc23)CC1 | x | 3 | 15µM* | u | x | x
CCOc1ccccc1NC(=O)C1=C(C)NC(=S)NC1c1cccs1 (centres undefined) | u | -6 | u | u | 23 | 8%
